According to the supplement of paper PMC3545927:
This is one part of the list. How many sequences the whole screen found active is unknown.

B1: HC2146 (peptide)
chain: CAMVVTSTWVAGNASASA
B2: HC825 (peptide)
chain: CAIGTVLDQAAGNASASA
B3: HC1509 (peptide)
chain: CARRCRASGVAGNASASA
B4: FS-2778 (peptide)
chain: CARRKRDWVIAGNASASA
B5: FS-3255 (peptide)
chain: CARHKRLSYQAGNASASA
B6: FS-2751 (peptide)
chain: CARQKRDWIWAGNASASA
B7: FS-2289 (peptide)
chain: CARQKRDPAFAGNASASA
B8: FS-2749 (peptide)
chain: CARQKKGVVPAGNASASA
B9: FS-2211 (peptide)
chain: CARHKRQSGVAGNASASA
B10: FS-2169 (peptide)
chain: CARQKRGWMWAGNASASA
B11: FS-2812 (peptide)
chain: CARSKRRWVIAGNASASA
B12: HC2280 (peptide)
chain: CACLEVVTSTAGNASASA
B13: HC1625 (peptide)
chain: CAARLLARGGAGNASASA
B14: HC1029 (peptide)
chain: CAQTASRQAEAGNASASA
B15: HC801 (peptide)
chain: CAGVRTITTGAGNASASA
B16: HC2524 (peptide)
chain: CASTPCSIHLAGNASASA
B17: HC1843 (peptide)
chain: CATAPCSGSWAGNASASA
B18: FS-2677 (peptide)
chain: CARHKRDWVVAGNASASA
B19: FU6 (peptide)
chain: CARQKRFVLSAGNASASA
B20: FS-1822 (peptide)
chain: CARHERDAGVAGNASASA
B21: FS-2113 (peptide)
chain: CARYSRGVLSAGNASASA
B22: FS-2444 (peptide)
chain: CARQKRFVLSAGNASASA
B23: FS-2586 (peptide)
chain: CARQKRDWVIAGNASASA
B24: FS-2750 (peptide)
chain: CARQKRDTTHAGNASASA
B25: FS-2755 (peptide)
chain: CARQKRLFCRAGNASASA
B26: HC1644 (peptide)
chain: CALSGWFTAGAGNASASA
B27: HC303 (peptide)
chain: CAFLVGQLFTAGNASASA
B28: HC875 (peptide)
chain: CASGDVVVVAAGNASASA
B29: HC1729 (peptide)
chain: CAMEECSYHLAGNASASA
B30: TR10 (peptide)
chain: CAAPRSSMSNAGNASASA
B31: FS-3033 (peptide)
chain: CARQKKADEPAGNASASA
B32: FS-2506 (peptide)
chain: CARQKRDANSAGNASASA
B33: HC936 (peptide)
chain: CACQDHLEFWAGNASASA
B34: FS-129 (peptide)
chain: CAGVGRVLRSAGNASASA
B35: FS-1019 (peptide)
chain: CAKPRRILRSAGNASASA
B36: FS-1020 (peptide)
chain: CAKPRRRRKSAGNASASA
B37: FS-446 (peptide)
chain: CAKDGRRRKSAGNASASA
B38: HC297 (peptide)
chain: CASALYVGDLAGNASASA
B39: FS-987 (peptide)
chain: CADSSRPARFAGNASASA
B40: FS-1135 (peptide)
chain: CALKGRPARFAGNASASA
B41: EK8 (peptide)
chain: CAVEGERGFFAGNASASA
B42: FS-1545 (peptide)
chain: CAMTHRWNRFAGNASASA
B43: FS-1186 (peptide)
chain: CAARQRRARFAGNASASA
B44: FS-767 (peptide)
chain: CAFKHRRARFAGNASASA

Target: furin, P09958
Sequence (P09958 whole entry): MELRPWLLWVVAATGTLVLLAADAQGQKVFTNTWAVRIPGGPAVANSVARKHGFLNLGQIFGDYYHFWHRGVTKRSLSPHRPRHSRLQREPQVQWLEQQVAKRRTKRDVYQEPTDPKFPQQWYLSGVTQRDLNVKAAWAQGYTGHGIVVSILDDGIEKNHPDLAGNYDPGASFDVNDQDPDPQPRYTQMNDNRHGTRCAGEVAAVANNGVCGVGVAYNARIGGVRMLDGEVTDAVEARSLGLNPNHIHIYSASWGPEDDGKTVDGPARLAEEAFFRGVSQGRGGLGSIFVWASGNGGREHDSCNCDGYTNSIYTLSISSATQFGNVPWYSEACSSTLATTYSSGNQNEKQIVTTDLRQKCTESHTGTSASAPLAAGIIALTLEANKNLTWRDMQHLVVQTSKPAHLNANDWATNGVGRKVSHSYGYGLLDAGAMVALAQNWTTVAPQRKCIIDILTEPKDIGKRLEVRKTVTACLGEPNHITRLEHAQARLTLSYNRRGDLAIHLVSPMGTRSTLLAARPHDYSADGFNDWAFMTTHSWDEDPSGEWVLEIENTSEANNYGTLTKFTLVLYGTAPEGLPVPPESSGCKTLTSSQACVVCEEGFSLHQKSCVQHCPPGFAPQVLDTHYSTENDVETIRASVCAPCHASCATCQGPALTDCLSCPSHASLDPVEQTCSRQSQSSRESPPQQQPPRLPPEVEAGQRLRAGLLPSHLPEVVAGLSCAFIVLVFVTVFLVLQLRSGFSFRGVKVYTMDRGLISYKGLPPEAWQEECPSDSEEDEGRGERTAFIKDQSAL
Test: furin cleavage Z-score vs untreated control; higher = more cleavage, active = 3.5 or more, inactive = 1 or less, 8 variable residues between constant flanks
Method: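 Multiplexed peptide-cDNA fusion cleavage assay. 8-mer variable peptides flanked by constant Cys-Ala (N-term) and Ala-Gly-Asn-Ala-Ser-Ala-Ser-Ala (C-term) and conjugated to a cDNA oligonucleotide were bead-immobilised via the N-terminus. They were treated with purified furin at a 1:10 enzyme:substrate ratio in 50 mM HEPES pH 7.5, 1 mM CaCl2, 100 mM NaCl for 7.5, 15 or 30 min. Released cDNA was counted by next-generation sequencing, and log counts versus no-furin controls were lowess-adjusted and converted to robust Z-scores.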

| Sequence | furin cleavage Z-score (7.5 min) | furin cleavage Z-score (15 min) | furin cleavage Z-score (30 min) |
| --- | --- | --- | --- |
| B1 | -1.12 (inactive) | -1.84 (inactive) | -2.22 (inactive) |
| B2 | -1.51 (inactive) | -1.57 (inactive) | -0.129 (inactive) |
| B3 | -1.17 (inactive) | -0.493 (inactive) | -0.69 (inactive) |
| B4 | 3.18 | 5.46 (active) | 8.57 (active) |
| B5 | -1.36 (inactive) | -0.609 (inactive) | 1.23 |
| B6 | 3.51 (active) | 5.26 (active) | 8.38 (active) |
| B7 | 2.9 | 3.65 (active) | 5.36 (active) |
| B8 | 0.952 (inactive) | -0.837 (inactive) | -1.72 (inactive) |
| B9 | 5.97 (active) | 7.29 (active) | 6.66 (active) |
| B10 | -0.547 (inactive) | 2.65 | 3 |
| B11 | -0.553 (inactive) | -0.688 (inactive) | 0.146 (inactive) |
| B12 | -1.07 (inactive) | -0.98 (inactive) | 0.458 (inactive) |
| B13 | -1.06 (inactive) | -1.7 (inactive) | -0.871 (inactive) |
| B14 | 1.23 | 0.0169 (inactive) | -0.455 (inactive) |
| B15 | 0.457 (inactive) | -0.157 (inactive) | -1.39 (inactive) |
| B16 | -0.158 (inactive) | 0.385 (inactive) | 1.12 |
| B17 | -0.496 (inactive) | -0.615 (inactive) | -1.22 (inactive) |
| B18 | 4.03 (active) | 1.73 | 8.28 (active) |
| B19 | 5.85 (active) | 4.21 (active) | 6.95 (active) |
| B20 | 0.322 (inactive) | 0.612 (inactive) | -0.236 (inactive) |
| B21 | 0.374 (inactive) | 0.104 (inactive) | 0.696 (inactive) |
| B22 | 4.98 (active) | 5.66 (active) | 7.27 (active) |

| Sequence | furin cleavage Z-score (7.5 min) | furin cleavage Z-score (15 min) | furin cleavage Z-score (30 min) |
| --- | --- | --- | --- |
| B23 | 2.07 | 4.34 (active) | 6.74 (active) |
| B24 | 12.5 (active) | 13.1 (active) | 9.68 (active) |
| B25 | -1.26 (inactive) | 0.165 (inactive) | 0.958 (inactive) |
| B26 | -0.277 (inactive) | -0.506 (inactive) | -1.36 (inactive) |
| B27 | -0.568 (inactive) | -0.266 (inactive) | 0.343 (inactive) |
| B28 | -0.568 (inactive) | -1.7 (inactive) | 1.07 |
| B29 | -0.21 (inactive) | -0.538 (inactive) | -0.509 (inactive) |
| B30 | -0.848 (inactive) | -0.0583 (inactive) | -0.668 (inactive) |
| B31 | -0.414 (inactive) | 0.374 (inactive) | -1.07 (inactive) |
| B32 | 10.9 (active) | 12 (active) | 11.1 (active) |
| B33 | -1.02 (inactive) | -2.52 (inactive) | -2.85 (inactive) |
| B34 | 7 (active) | 7.17 (active) | 7.2 (active) |
| B35 | 6.74 (active) | 4.42 (active) | 5.71 (active) |
| B36 | 5.69 (active) | 7.66 (active) | 7.17 (active) |
| B37 | 0.703 (inactive) | 2.31 | 0.747 (inactive) |
| B38 | -0.151 (inactive) | -0.752 (inactive) | -0.26 (inactive) |
| B39 | 0.601 (inactive) | 2.61 | 1.35 |
| B40 | 1.12 | 3.63 (active) | 3.8 (active) |
| B41 | -1.92 (inactive) | -1.33 (inactive) | -1.12 (inactive) |
| B42 | -0.191 (inactive) | 1.1 | -0.35 (inactive) |
| B43 | 7.96 (active) | 10.3 (active) | 9.01 (active) |
| B44 | 5.47 (active) | 8.44 (active) | 8.1 (active) |
